Measured values as given in PubChem BioAssay AID623911 (Vanderbilt High Throughput Screening Facility, 2012).
Screen size: about 2,100 compounds; about 770 (37%) were called active. The list shows a part of the results. Values without a mark were called inactive.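 The calls were made as follows: active = by-eye trace score of 1 for enhancers or -1 for inhibitors, so actives lie on both sides (some results past the limit were not filed as active); inactive = score 0, or 3 fluorescent, or 4 baseline rise.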

Biological target: G protein-activated inward rectifier potassium channel 2 (Homo sapiens) + G protein-activated inward rectifier potassium channel 1 (Homo sapiens) (UniProt P48051+P48549)
Assay: GIRK1/2 thallium flux modulators, retest, confirmation, cell-based, HEK293 rmGlu8/hGIRK1/2, FluoZin-2 (AID 623911)
Conditions: HEK293 rmGlu8/hGIRK1/2, thallium flux FluoZin-2; actives lie on both sides

Chain of G protein-activated inward rectifier potassium channel 2 (Homo sapiens) + G protein-activated inward rectifier potassium channel 1 (Homo sapiens) (P48051 whole entry, looked up): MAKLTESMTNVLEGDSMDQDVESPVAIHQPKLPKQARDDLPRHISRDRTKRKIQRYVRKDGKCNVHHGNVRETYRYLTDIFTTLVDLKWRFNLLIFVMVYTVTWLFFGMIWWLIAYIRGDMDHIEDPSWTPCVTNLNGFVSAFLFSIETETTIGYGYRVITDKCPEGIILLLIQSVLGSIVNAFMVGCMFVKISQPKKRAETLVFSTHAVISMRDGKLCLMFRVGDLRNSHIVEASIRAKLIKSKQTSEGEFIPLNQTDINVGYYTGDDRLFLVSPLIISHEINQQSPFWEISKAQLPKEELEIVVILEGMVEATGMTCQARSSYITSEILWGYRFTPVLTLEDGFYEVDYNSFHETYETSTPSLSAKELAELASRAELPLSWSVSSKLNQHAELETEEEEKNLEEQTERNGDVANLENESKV
Chain of G protein-activated inward rectifier potassium channel 2 (Homo sapiens) + G protein-activated inward rectifier potassium channel 1 (Homo sapiens) (P48549 whole entry, looked up): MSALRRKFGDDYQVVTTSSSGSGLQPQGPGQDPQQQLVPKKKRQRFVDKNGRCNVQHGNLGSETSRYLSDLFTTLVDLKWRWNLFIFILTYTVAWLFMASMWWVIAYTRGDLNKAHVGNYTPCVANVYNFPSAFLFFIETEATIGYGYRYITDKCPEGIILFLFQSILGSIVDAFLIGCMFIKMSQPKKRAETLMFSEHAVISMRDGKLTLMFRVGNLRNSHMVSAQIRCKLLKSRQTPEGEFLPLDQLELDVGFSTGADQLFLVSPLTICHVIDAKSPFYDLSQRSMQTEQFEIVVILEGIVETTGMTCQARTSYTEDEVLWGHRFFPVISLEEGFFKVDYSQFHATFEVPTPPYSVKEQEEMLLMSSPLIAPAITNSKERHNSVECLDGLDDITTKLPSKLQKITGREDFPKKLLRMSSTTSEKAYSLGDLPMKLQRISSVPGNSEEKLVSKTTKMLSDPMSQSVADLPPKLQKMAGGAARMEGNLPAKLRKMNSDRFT

Row | Structure (SMILES) | manual score
1 | Cc1ccc2nc(N3CCC(C(=O)N4CCC5(CC4)OCCO5)CC3)sc2c1 | 0
2 | Cn1cccc1CNCCc1ccccc1 | 0
3 | c1ccc2c(CNC3CCCCC3)c[nH]c2c1 | -1 (active)
4 | O=C(c1ccccc1)c1cn(CC(=O)N2CCOCC2)c2ccccc12 | 0
5 | CC(=NCC1CCCO1)c1c(O)n(-c2ccc(C)cc2)c(=O)[nH]c1=O (stereo not given) | 0
6 | CCN1/C(=C\C=C\C2=[N+](CC)c3ccccc3C2(C)C)C(C)(C)c2ccccc21 | 3
7 | CCN(CC)CCNCC(=O)Nc1ccc(Cl)cc1C(=O)c1ccccc1 | -1 (active)
8 | O=C(c1cc2ccccn2n1)N1CCC2(CC1)OCCO2 | 0
9 | O=C(Nc1ccc(Cl)cc1)Nc1nccs1 | 1 (active)
10 | CC(C)Oc1cc(-n2c(=S)[nH]c3ccccc3c2=O)c(Cl)cc1Cl | 1 (active)
11 | Cc1ccc(-c2nc(N(C)C3CCN(C)CC3)c3ccccc3n2)cc1 | 0
12 | S=C1CN=C(c2ccccc2Cl)c2cc(Cl)ccc2N1 | 1 (active)
13 | C=CCOC(=O)COc1cc(C)cc2oc(=O)c3c(c12)CCC3 | 0
14 | COc1cc(-n2c(=S)[nH]c3ccccc3c2=O)c(Cl)cc1Cl | 1 (active)
15 | COc1ccc(CC2C(=O)NC(=O)NC2=O)c(OC)c1 | 0
16 | Nc1c(C(=O)OC2CCCCC2)c2nc3ccccc3nc2n1CC1CCCO1 (stereo not given) | 0
17 | CCOC(=O)C1=C(NC(=S)NC(=O)c2ccccc2)c2ccccc2CC12CCCC2 | 0
18 | CCOC(=O)C(O)(c1ccc(N(CC)S(=O)(=O)c2ccc(C)cc2)cc1)C(F)(F)F (stereo not given) | -1 (active)

Row | Structure (SMILES) | manual score
19 | CCN(c1ccc(C(O)(C(=O)OC)C(F)(F)F)cc1)S(=O)(=O)c1ccc(C)cc1 (stereo not given) | -1 (active)
20 | O=C(Cc1ccccc1)N1CCN(C/C=C/c2ccccc2)CC1 | 0
21 | S=C1CN=C(c2ccccc2)c2cc(Cl)ccc2N1 | 0
22 | CNC(=O)OCCc1nccn1C | 0
23 | Cc1ccccc1C1=NCC(=S)Nc2ccc(Cl)cc21 | 0
24 | N=c1sc2c(n1Cc1ccccc1)CCCC2 | -1 (active)
25 | CC(C)CCn1c(=O)c(C(=O)Nc2ccccc2S(N)(=O)=O)c(O)c2ccccc21 | 0
26 | O=c1cc(C(F)(F)F)c2cc3c4c(c2o1)CCCN4CCC3 | 3
27 | C/C(=N\Nc1ccccc1)c1c(O)n(C)c(=O)n(C)c1=O | 0
28 | Cc1nn(C)cc1/C=C1/CC2C3CC=C4CC(O)CCC4(C)C3CCC2(C)C1=O (stereo not given) | -1 (active)
29 | CC/C(=C\C=C\[C@@H]1C=C[C@@H]2CCC[C@H]2[C@@H]1C(=O)c1ccc[nH]1)[C@@H]1O[C@@H]([C@@H](C)C(=O)O)CC[C@@H]1C | 0
30 | O=c1[nH]c(=S)n(CCC2=CCCCC2)c(O)c1C=NCCCn1ccnc1 | 3
31 | Fc1ccc(NC2=NCCS2)cc1Cl | 0
32 | CC(C)N1C(=O)/C(=C/C=C/c2ccco2)C(=O)N(Cc2ccco2)C1=O | 0
33 | CN1/C(=C\C=C\C2=[N+](C)c3ccc4ccccc4c3C2(C)C)C(C)(C)c2ccccc21 | 3
34 | Cc1ccc(OCC(=O)NCCN2CCN(C(=O)COc3ccc(C)cc3)CC2)cc1 | 0
35 | CCCCn1c(C)c(C(=O)OCC)c2c(CN3CCOCC3)c(O)ccc21 | -1 (active)
